Source: PubChem (several laboratories)
Mtb UGM inh = blocks M. tuberculosis UGM enzyme | AID 504406 | inhibition, % at 10 µM | 320,000 tested, 0.06% active | purified UGM, fluorescence polarization probe displacement; in the data active means inhibition above about 10%, passing the limit was not always enough
GDH-TPI counter = GDH-TPI coupled enzyme inhibition counter-screen; 360,000 tested, 1.2% active; AID 588335; GDH-TPI coupled enzyme counterscreen, NADH absorbance; inhibition, % at 4.8 µM; in the data active means inhibition above about 30%;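 further: 0% = DMSO wells and 100% = wells lacking the enzyme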
FBA Mtb inh = inhibitors of M. tuberculosis fructose-bisphosphate aldolase | 360,000 tested, 2.3% active | P9WQA3 | AID 588726 | inhibition, % at 1 µM | purified M. tuberculosis FBA, fluorescence read-out; in the data active means inhibition above about 27%;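 further: 0% = vehicle and 100% = reference inhibitor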
Target sequence (P9WQA3 whole entry, looked up): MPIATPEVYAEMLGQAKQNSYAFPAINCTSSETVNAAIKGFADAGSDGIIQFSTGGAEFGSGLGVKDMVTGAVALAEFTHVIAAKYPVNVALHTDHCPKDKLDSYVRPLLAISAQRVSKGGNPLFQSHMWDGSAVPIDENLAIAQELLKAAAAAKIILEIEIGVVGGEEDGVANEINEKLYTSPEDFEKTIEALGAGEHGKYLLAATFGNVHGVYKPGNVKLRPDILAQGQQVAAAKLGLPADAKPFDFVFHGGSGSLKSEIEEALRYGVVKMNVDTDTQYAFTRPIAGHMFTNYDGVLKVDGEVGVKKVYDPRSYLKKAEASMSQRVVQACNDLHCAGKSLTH
FadD28 binding = inhibitors of Mycobacterium tuberculosis FadD28 bisubstrate binding; FadD28 bisubstrate probe binding, fluorescence polarization; inhibition, % at 12.5 µM; 360,000 tested, 0.22% active; in the data active means inhibition above about 8.5%, passing the limit was not always enough
Rv3671c inh = Rv3671c (M. tuberculosis) protease inhibition. P9WHR9. inhibition, % at 5.96 µM. 320,000 tested, 0.048% active. AID 2606; in the data active means inhibition above about 38%;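 further: extracellular domain of Rv3671c used as enzyme; 0% = enzyme with DMSO and 100% = no enzyme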
Mtb hypoxia rep = inhibitors of hypoxia-regulated fluorescent reporter in Mycobacterium tuberculosis; M. tuberculosis hypoxia-regulated fluorescent reporter, fluorescence; fluorescence inhibition, % (test concentration not listed); AID 1159583; 300,000 tested, 0.1% active; in the data active means fluorescence inhibition mostly above about 23%, no sharp cut-off; inactive means mostly below about 17%
* = called active by the depositor; · = no result given; + = active, no number. Shown are actives, neighbours in structure and some others; about 3.5% of the full set was active somewhere.

SMILES	Mtb UGM inh	GDH-TPI counter	FBA Mtb inh	FadD28 binding	Rv3671c inh	Mtb hypoxia rep
CC(=O)c1ccc(NC(=O)c2ccc([N+](=O)[O-])o2)cc1	-2.5	27.9	-1.2	-0.1	·	72.5*
COC(=O)c1ccc(C=NN2CCN(Cc3ccc(C)cc3C)CC2)cc1	·	·	·	·	·	0.2
O=C(O)c1ccc2nc(-c3ccco3)c(-c3ccco3)nc2c1	·	15.1	-2.4	13.3*	·	4.6
Cc1ccc(C(=O)N/C(=C\c2cn(S(=O)(=O)N(C)C)c3ccccc23)C(=O)NCCCn2ccnc2)cc1	-2.2	16.4	-0.4	-2.5	-8.3	-8.8
O=C(CSc1nc2ccccc2nc1N1CCOCC1)N1CCN(c2ccccc2)CC1	-0.9	16.6	-1.1	-0.3	2.5	17.1*
O=C(Nn1c(O)c(C=C2N=c3ccccc3=N2)sc1=S)c1cccc(Cl)c1	-1.0	19.1	-7.5	-0.7	14.4	6.9
CN(N=Cc1cc([N+](=O)[O-])ccc1O)c1ccccc1	·	·	·	·	·	1.9
CC1(C)CC(=O)C=C(c2cc3ccccc3s2)C1	0.4	30.2	10.0	-1.0	2.6	4.5
O=C(Nc1ncc2c(n1)-c1ccccc1OC2)c1ccccc1Cl	-2.0	20.1	113.4*	-4.9	-4.7	4.8
C/C(=C\c1cccs1)C(=O)c1c(C)cc(C)[nH]c1=O	-0.7	53.2*	2.4	-3.4	-19.0	15.2
Cc1cccc(NC(=S)NN=Cc2cccc([N+](=O)[O-])c2)c1	·	·	·	·	·	6.3
CC1CN(S(=O)(=O)c2cccc(C(=O)OCc3cc(=O)oc4cc(O)ccc34)c2)CC(C)O1 (stereo not given)	-3.1	2.6	6.2	-5.2	-19.7	4.3
O=C(O)Cc1ccc(Nc2cnn(C34CC5CC(CC(CC(=O)O)(C5)C3)C4)c(=O)c2Cl)cc1	0.5	50.6*	-0.3	-1.0	1.1	-5.4
COc1ccccc1NC(=O)CC(C)=NNC(=O)C12CC3CC(CC(C3)C1)C2	·	·	·	·	·	4.4
CC(C)CC(NC(=O)C1CCCN1C(=O)C(N)Cc1ccc(O)cc1)C(=O)NCC(N)=O (stereo not given)	·	·	·	·	·	-0.5
CCOC(=O)c1sc(=S)n(-c2ccccc2)c1C	-0.7	34.0*	2.5	-0.8	-5.7	10.1
C#CCOCCOCCOCCNc1nc(N2CCN(C(=O)CCCCCCCCCCNC(=O)[C@@H](CCSC)n3cc(CCO)nn3)CC2)nc(N2CCN(C(=O)CCCCCCCCCCNC(=O)[C@H](CCCN=C(N)N)n3cc(C[C@@H](C)CC)nn3)CC2)n1	-1.9	10.0	0.6	11.5*	-66.0	·
O=C(CCc1ccccc1)NN=Cc1cc2c(cc1Br)OCO2	·	·	·	·	·	5.4
O=C(NCCc1ccc(Cl)cc1)c1ccc(CNc2c(N3CCOCC3)c(=O)c2=O)cc1	1.2	6.5	1.7	-2.7	-7.0	42.1*
O=C(O)CC1SC(NN=Cc2ccc(Br)cc2)NC1=O (stereo not given)	·	·	·	·	·	1.7
Cc1cc2nc(-c3ccc(SCC(=O)Nc4ccc(S(=O)(=O)N5CCCC5)cc4)nc3)[nH]c2cc1C	-1.6	38.3*	21.1	-0.7	-207.7	4.4
CCOc1cc(C(=O)NN=Cc2cn(-c3ccccc3)nc2-c2cc3ccccc3o2)cc(OCC)c1OCC	·	·	·	·	·	0.1
CN(C)c1ccc(C(=O)Nc2nnc(C3=COCCO3)o2)cc1	1.6	41.5*	3.2	-2.1	-7.7	7.5
O=C(Nc1ccno1)Nc1ccc(Cl)cc1Cl	0.1	-3.4	-1.8	-1.7	5.3	58.2*
COP(=O)(OC)c1nc(-c2cccc3ccccc23)oc1NCc1ccccc1	-0.4	15.7	191.9*	-2.6	-9.9	10.3
SMILES	Mtb UGM inh	GDH-TPI counter	FBA Mtb inh	FadD28 binding	Rv3671c inh	Mtb hypoxia rep
O=C(Nc1ccc(C(=O)O)cc1)/C(=C\c1ccc2c(c1)OCO2)NC(=O)c1ccc(Br)cc1	-1.0	19.9	0.0	-7.5	-1.5	·
CCN1C(=O)C(CC(=O)Nc2ccc(OC)cc2)N(CCc2ccccc2)C1=S (stereo not given)	2.0	1.2	-1.2	-1.4	-0.7	5.4
COc1ccc(C=NNC(=O)c2ccncc2)cc1CSc1nc2ccccc2s1	·	·	·	·	·	23.0
COc1ccc(/C=N/N=C2/NC(=O)C(CC(=O)O)S2)cc1OCc1ccc(Cl)cc1Cl (stereo not given)	1.9	34.7*	-9.9	-5.0	-7.1	·
Fc1ccc(C2=CC(c3ccc(Br)o3)n3ncnc3N2)cc1 (stereo not given)	-2.3	11.3	42.8*	-1.4	-24.0	·
N#Cc1ccc(C23CC4(C2)C(CN(Cc2ccc(-c5ccccc5)cc2)C4c2ccccc2)C3c2ccc(Cl)nc2)cc1 (stereo not given)	·	·	·	·	·	-3.7
Oc1c(Br)cc(C2N=C(c3ccccc3)NO2)cc1Br (stereo not given)	1.0	31.7*	7.7	1.0	4.0	3.3
Cc1cccc(C)c1NC(=S)N/N=C/c1ccc(C(=O)O)cc1	1.9	45.0*	4.9	-3.2	18.1	·
Cc1cc(COC(=O)C2N3C(=O)C(NC(=O)COc4ccccc4)C3SC2(C)C)on1 (stereo not given)	·	·	·	·	·	5.7
CC(C(=O)Nc1ccc(C(=O)O)c(O)c1)N1C(=O)/C(=C\c2ccco2)SC1=S (stereo not given)	-0.3	18.7	0.9	25.3*	-4.7	-1.4
FC(F)(F)c1cc(-c2cccs2)nc2cc(-c3ccccc3)nn12	-0.2	12.7	3.5	-4.6	2.5	6.3
CCOC(=O)NN=C/C=C/c1ccccc1[N+](=O)[O-]	·	·	·	·	·	1.6
Cc1ccc(NC(=O)c2cccc(C(=O)Nc3ccc(C)cc3C(=O)O)c2)c(C(=O)O)c1	13.2*	11.3	1.0	6.1	-5.5	-3.4
CCOC(=O)CC(C(C)=NO)c1ccccc1 (stereo not given)	·	·	·	·	·	0.9
COc1ccc(-c2nc(-c3cccs3)c(-c3cccs3)[nH]2)cc1O	-1.6	14.5	17.0	11.3*	17.1	·
O=C1NC(=S)S/C1=C\c1cc(Cl)cc(Cl)c1O	·	24.7	-22.2	33.0*	·	23.9
COc1ccc(C2C3=C(CCCC3=O)Nc3n[nH]c(C)c32)cc1OC (stereo not given)	1.1	7.5	-1.4	-2.1	-7.0	-5.5
O=C(Nc1cccc(-c2cn3cccnc3n2)c1)c1ccc(Br)o1	-1.1	19.7	+	-2.3	-12.7	-4.2
COc1ccc(C2CC3(O)NC(=O)C(C#N)(C3C)C2(C#N)C#N)cc1 (stereo not given)	-2.1	-18.6	-1.5	-0.9	-0.3	5.0
O=C(NCC1CCCO1)C(=O)NN=Cc1ccc(O)c(Cl)c1 (stereo not given)	·	·	·	·	·	17.3
COc1ccccc1OCCn1cc(/C=N/NC(=O)c2ccncc2)c2ccccc21	-1.6	53.7*	-1.0	-1.8	3.1	·
C/C(=N/NC(=O)c1ccccn1)c1ccc(O)cc1	-1.6	32.5*	-0.3	-0.5	8.7	·
COC(=O)C1CCN(Cc2cc(=O)oc3cc(OC)ccc23)CC1	-1.5	23.5	22.1	-0.8	-5.9	5.3
CCCCn1nc(C(=O)Oc2ccc3c(C)cc(=O)oc3c2)c2ccccc2c1=O	·	4.0	+	1.5	3.0	6.3
CC(=O)c1ccc(N2CCN(C(=O)CNC(=O)c3ccc(Br)o3)CC2)cc1	·	32.3*	0.0	-2.5	·	·
